Compound activity deposited in PubChem by National Center for Advancing Translational Sciences (NCATS).
VP16 counter – Gal4-VP16 reporter inhibition counter-screen. hit rate 3.5% among 310,000. Potency, µM (titrated, usually from 53.6 µM), usual class: inhibitors. Drosophila S2 Gal4-VP16 UAS-luciferase, luminescence, 20 h;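 also: Gal4-VP16 expression switched on by copper sulfate through the metallothionein promoter; nearly all actives have a fitted effect of over 50% in size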
DT40 TDP1 no CPT – qHTS for Inhibitors of human tyrosyl-DNA phosphodiesterase 1 (TDP1): qHTS in cells in absence of CPT; DT40 Tdp1-/- hTDP1 cells, no CPT, ATP luminescence, 48 h; Potency, µM (highest dose often 46.2 µM), most hits filed as inhibitors; hit rate 15% among 420,000; also: nearly all actives have a fitted effect of over 55% in size
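Readout: luminescence from CellTiter-Glo after 30 min in the dark at RT. Cells: DT40 Tdp1-/- with stable hTDP1, 400/well. Exposure: compounds alone, ≥48 hr, 37 °C.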
RORg inh – inhibitors of mouse ROR gamma transcriptional activity. P51450. Drosophila S2 Gal4-RORgamma UAS-luciferase reporter, 20 h. Potency, µM (top dose mostly 53.6 µM), most hits filed as inhibitors. hit rate 5.4% among 310,000; also: nearly all actives have a fitted effect of over 60% in size
Target sequence (P51450 whole entry, looked up, the tested form may be a part): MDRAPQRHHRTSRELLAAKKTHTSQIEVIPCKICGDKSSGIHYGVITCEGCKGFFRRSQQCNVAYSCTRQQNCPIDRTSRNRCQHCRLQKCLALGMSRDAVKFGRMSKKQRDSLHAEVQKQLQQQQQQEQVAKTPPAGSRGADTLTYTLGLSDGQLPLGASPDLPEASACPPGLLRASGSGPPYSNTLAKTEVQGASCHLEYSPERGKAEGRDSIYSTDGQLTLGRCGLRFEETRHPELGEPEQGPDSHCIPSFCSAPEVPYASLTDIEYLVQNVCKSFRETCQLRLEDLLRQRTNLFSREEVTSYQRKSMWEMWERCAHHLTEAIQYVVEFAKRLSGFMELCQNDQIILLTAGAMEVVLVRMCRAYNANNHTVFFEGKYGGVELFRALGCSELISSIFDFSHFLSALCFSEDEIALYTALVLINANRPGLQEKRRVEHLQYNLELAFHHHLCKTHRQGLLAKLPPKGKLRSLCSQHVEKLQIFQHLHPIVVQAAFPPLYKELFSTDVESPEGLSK
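Using a luciferase readout, inhibitors were identified by reduced reporter activity in Drosophila cells coexpressing a copper-inducible Gal4–ROR gamma fusion and UAS-driven Photinus luciferase, incubated 20 hr after 700 uM copper sulfate.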
TDP1 cell CPT – DT40-hTDP1 cell growth loss with CPT; Potency, µM (titrated, usually from 46.2 µM), most hits filed as inhibitors; chicken DT40 Tdp1-/-;hTDP1 cells + 20 nM CPT, ATP luminescence, 48 h; hit rate 12% among 420,000; also: nearly all actives have a fitted effect of over 55% in size
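Chicken DT40 Tdp1-/- cells complemented with human TDP1, 400 cells/well, exposed to compounds plus 20 nM camptothecin for at least 48 h at 37 C; viability read as ATP content by CellTiter-Glo luminescence.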
TDP1 block – inhibitors of human tyrosyl-DNA phosphodiesterase TDP1; Potency, µM (highest dose often 130 µM), usual class: inhibitors; Q9NUW8; hit rate 0.28% among 350,000; recombinant TDP1, AlphaScreen DNA substrate cleavage; AID 485290; also: nearly all actives have a fitted effect of over 40% in size
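E. coli-derived human Tdp1, 1 nM final. Cpd preinc 15 min RT; substrate 15 nM final, 5 min RT; AS bead mix 10 ug/ml final, 10 min RT. Signal loss = tyrosine-FITC cleavage. No-enzyme wells = max signal.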
Each line names hits and unclear results; the compound was inactive in the other large screens. A selection: hits, their analogues and other compounds. The true share with any hit is near 19%. Calls follow the shape of the dose curve; as a rule, active = well fitted curve in the direction sought with a large enough effect; inconclusive = small, poorly fitted or top-dose-only effect, or another doubt; inactive = no such curve, though single readings can be large; an effect the other way counts as inactive or inconclusive.

O=C(CCCc1ccc(-c2ccccc2F)cc1)Nc1ccc(O)cc1	VP16 counter 4.5µM, RORg inh 1.6µM (no result: DT40 TDP1 no CPT, TDP1 cell CPT)
N#Cc1ccc(OCC(=O)N/N=C2/CC(c3ccccc3)Oc3ccccc32)cc1 (configuration not stated)	VP16 counter 11.2µM, DT40 TDP1 no CPT inconclusive, RORg inh 11.2µM, TDP1 cell CPT inconclusive
O=C(c1cc(C(F)(F)F)cc(C(F)(F)F)c1)N1CCC2(CC1)CN(Cc1ccccc1)C2	DT40 TDP1 no CPT inconclusive, TDP1 cell CPT inconclusive (no result: TDP1 block)
CC(NC(=O)Cc1ccccc1)c1nc2ccccc2[nH]1 (configuration not stated)	none
COc1cccc(N2CCN(C(=O)c3ccc(CS(=O)c4ccc(Cl)cc4)o3)CC2)c1 (configuration not stated)	DT40 TDP1 no CPT 0.92µM, TDP1 cell CPT 0.731µM
CC(C)=CCn1c2ccc(NC(=S)NC3CC3)cc2c(=O)n1C	none (no result: VP16 counter, RORg inh, TDP1 block)
COc1cc(C(=O)C(=O)N2CCN(c3ccccc3)CC2)cc(OC)c1OC	DT40 TDP1 no CPT 3.66µM, TDP1 cell CPT 3.66µM (no result: VP16 counter, RORg inh, TDP1 block)
O=[N+]([O-])c1cccc(/C=N/n2c(COc3ccccc3)n[nH]c2=S)c1	VP16 counter inconclusive, RORg inh 13µM
Cn1cc(CN2CCCCC2CO)c(-c2ccc(Oc3ccccc3)cc2)n1 (configuration not stated)	DT40 TDP1 no CPT inconclusive, TDP1 cell CPT inconclusive
Cc1ccc(S(=O)(=O)NC(=O)Nc2ccc(Cl)cn2)cc1	none
COc1cc(/C=C2\C(=O)ON=C2c2ccc(Cl)cc2)ccc1O	DT40 TDP1 no CPT 23µM, TDP1 cell CPT 16µM (no result: VP16 counter, RORg inh, TDP1 block)
CCOC(=O)c1c(NC(=O)c2c(C(=O)O)cccc2[N+](=O)[O-])sc(C)c1C	none
O=[N+]([O-])c1ccc2ncnc(N3CCN(Cc4ccc5c(c4)OCO5)CC3)c2c1	VP16 counter inconclusive, DT40 TDP1 no CPT 9.2µM, RORg inh inconclusive, TDP1 cell CPT 13µM
Cc1nnc2ccc(-c3cccc(NS(=O)(=O)c4ccccc4[N+](=O)[O-])c3)nn12	DT40 TDP1 no CPT 15µM, TDP1 cell CPT 23µM (no result: VP16 counter, RORg inh)
O=C(NC1=NCCCCC1)c1cccc2ccccc12	none
COc1cccc(C2CC(=O)Nc3cc(OC)c(OC)cc32)c1 (configuration not stated)	RORg inh inconclusive
CC(C)CC(N)c1csc(Nc2ccc(S(C)(=O)=O)cc2)n1 (configuration not stated)	none (no result: VP16 counter, RORg inh, TDP1 block)
C=C(C)c1cccc(C(C)(C)NC(=O)Nn2cnnc2)c1	DT40 TDP1 no CPT 0.82µM
Cc1ccccc1NC(=O)Cn1c(=O)oc2ccccc21	DT40 TDP1 no CPT 2.1µM, TDP1 cell CPT 3.7µM
COc1ccc(N2CCN(C(=O)c3cccc(Cn4cc(Cl)cn4)c3)CC2)cc1	DT40 TDP1 no CPT 23µM, RORg inh inconclusive, TDP1 cell CPT inconclusive
NCCCCCc1nnc(SCc2ccc(Cl)c(Cl)c2)o1	VP16 counter 10µM, RORg inh inconclusive
COc1ccccc1CCn1cnc(Cc2ccccc2)c1C(C)C	DT40 TDP1 no CPT 7.31µM, TDP1 cell CPT 7.31µM (no result: VP16 counter, RORg inh, TDP1 block)
CC(C)Cc1nc(C#N)c(N2CCC(C(N)=O)CC2)o1	none
CCOC(=O)CNC(=O)CSc1nc2cccnc2n1C	none
O=C(Nc1cccc(-c2cn3ccccc3n2)c1)c1cccs1	DT40 TDP1 no CPT inconclusive
COc1ccc(CCNC(=O)C2CCN(S(=O)(=O)c3cccc4nsnc34)CC2)cc1OC	DT40 TDP1 no CPT inconclusive
COc1ccc(-c2nnc(SCC(=O)N/N=C/c3ccccc3C(=O)O)n2-c2ccccc2)cc1	none
CCCCN1C2=C(C(=O)CCC2)C(c2ccc(Cl)c(Cl)c2)C2=C1c1ccccc1C2=O (configuration not stated)	DT40 TDP1 no CPT inconclusive, TDP1 cell CPT 16µM
CCc1ccc(CN(C)C(C)C(=O)NCc2ccccc2)cc1 (configuration not stated)	DT40 TDP1 no CPT 7.3µM, TDP1 cell CPT inconclusive (no result: TDP1 block)
CC(CN1CCC(n2nccc2NC(=O)c2ccccc2Cl)CC1)c1ccccc1 (configuration not stated)	TDP1 cell CPT inconclusive
CCOc1ccccc1NC(=O)c1c(NC(=O)CCC(=O)O)sc2c1CCCCC2	VP16 counter inconclusive, RORg inh 10µM
C#CCOCCOCCOCCNc1nc(N2CCOCC2)nc(N2CCN(C(=O)Cn3cc(CCCN=C(N)N)nn3)CC2)n1	none
CCOC(=O)C1=C(c2ccccc2)NC(=S)NC1c1ccc(C)c([N+](=O)[O-])c1 (configuration not stated)	VP16 counter 11µM, DT40 TDP1 no CPT 16µM, RORg inh inconclusive, TDP1 cell CPT 23µM
COc1nc(OCC#N)nc(N2CCCCC2)n1	none
COc1ccccc1NC(=O)Nc1ccc2c(c1)nc(C)n2C	VP16 counter inconclusive, RORg inh 10µM
S=c1[nH]nc(COc2ccccc2)n1/N=C/c1cccc(Br)c1	TDP1 cell CPT inconclusive (no result: TDP1 block)
COc1ccccc1N(C)S(=O)(=O)c1ccc(C(=O)Nc2cccc(S(=O)(=O)N3CCOCC3)c2)cc1	DT40 TDP1 no CPT 10µM, TDP1 cell CPT inconclusive (no result: VP16 counter, RORg inh, TDP1 block)
O=S(=O)(c1ccccc1)N1CCC[C@@]2(CCN(Cc3nccs3)C2)C1	DT40 TDP1 no CPT inconclusive, TDP1 cell CPT inconclusive (no result: TDP1 block)
O=C(NC(NC(=S)Nc1ccc(Cl)c(Cl)c1)C(Cl)(Cl)Cl)c1ccco1 (configuration not stated)	VP16 counter inconclusive, DT40 TDP1 no CPT 18µM, TDP1 cell CPT 21µM
CCCCC(=O)NC(=S)Nc1cccc(NC(=O)c2ccccc2)c1	VP16 counter 7.9µM, DT40 TDP1 no CPT 23µM, RORg inh 2.2µM, TDP1 cell CPT inconclusive
COC(=O)c1cc(=O)n(Cc2ccc(F)cc2)c(=Nc2ccccc2)s1	DT40 TDP1 no CPT inconclusive, RORg inh inconclusive, TDP1 cell CPT inconclusive
CCN(CC(=O)Nc1cccc(OC)c1)C(=O)c1cccc(S(=O)(=O)N2CCc3ccccc32)c1	DT40 TDP1 no CPT 16µM, TDP1 cell CPT 23µM (no result: VP16 counter, RORg inh)
CC(Sc1n[nH]c(=O)n1Cc1ccccc1)C(=O)NCC1CCCO1 (configuration not stated)	none (no result: VP16 counter, RORg inh)
CCOC(=O)[C@@H]1[C@H]2COc3ccccc3[C@@H]2N2C(=O)N(c3cccc(Cl)c3)C(=O)[C@@]12C	DT40 TDP1 no CPT 16µM, RORg inh inconclusive, TDP1 cell CPT inconclusive (no result: TDP1 block)
COc1ccc(Cl)cc1NC(=O)Nc1cccc([N+](=O)[O-])c1C	DT40 TDP1 no CPT 23µM, TDP1 cell CPT inconclusive
O=C(CN1CCN(Cc2ccccc2)CC1)N1CCCc2ccccc21	DT40 TDP1 no CPT inconclusive (no result: TDP1 block)
CCCNC(=O)c1cc(C2CCCCN2C(=O)c2ccccc2)on1 (configuration not stated)	none (no result: VP16 counter, RORg inh, TDP1 block)
COc1cccc(CNc2nc3ccccc3n2C)c1O	DT40 TDP1 no CPT inconclusive (no result: TDP1 block)
Cn1cc(-c2cc3n(n2)CCC(=O)N3CCCC(=O)NCc2ccccc2Cl)c2ccccc21	DT40 TDP1 no CPT 13µM, TDP1 cell CPT 16µM (no result: VP16 counter, RORg inh)
